Among all 5,500 compounds or so, about 2,000 (36%) were called active. Inconclusive results (about 18%) are left out. No stated cut-off is given here; in the data, active means normalized growth mostly below about 0.91 (no sharp cut-off); inconclusive means no clear call, values can overlap the other calls; inactive means mostly above about 0.92. The list shows a part of the results.
Experiment: chemical genetic growth profiling, strain panel (AID 1159580);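 further: tested at 20 µM; growth read once vehicle control cultures reached saturation at 30 °C; 1 = growth at the plate median or of vehicle wells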
Conditions: S. cerevisiae deletion strains, growth OD

Measured: normalized growth

O=C(O)/C=C/C=C/c1ccc2c(c1)OCO2
inactive: locus YHR030C, strain SLT2, stronger effect = lower value 0.899 | locus YHR079C, strain IRE1, stronger effect = lower value 0.884 | locus YJL095W, strain BCK1, stronger effect = lower value 0.897 | locus YJR066W, strain TOR1, stronger effect = lower value 0.873 | locus YLR113W, strain HOG1, stronger effect = lower value 0.958 | locus YNL183C, strain NPR1, stronger effect = lower value 0.886 | locus YOR231W, strain MKK1, stronger effect = lower value 0.893 | locus YPL256C, strain CLN2, stronger effect = lower value 0.945

— PubChem BioAssay AID1159580 (chemical genetic matrix, 2015)
